Source: ChEMBL document CHEMBL3988442, “University of Dundee, Small-Polar-MMV Screening Library” (2021)
In all, about 48,000 compounds went through this assay and about 13,000 (27%) showed an effect of 50% or more. The list shows a part of the results.

system: Wolbachia pipientis; assay: Anti-Wolbachia Cell-Based Screen; type: functional; set-up: scale not given: in the data most compounds retested in dose-response had high values; settings: 5 µM

Structure (SMILES) | Percent Effect [%]
CN(C)C(=O)c1csc(-c2ccoc2)n1 | -7.541
O=C1CCCN1CC1CN(C(=O)N2CCOCC2)Cc2nccn2C1 (configuration not stated) | 4.749
CC(=O)NCc1ccc(S(=O)(=O)NC(=O)c2ccc3c(c2)COC3)cc1 | -5.848
CC(C)c1nccn1CCCNC(=O)c1ccc(-c2cccnc2)nc1 | 8.791
Cc1ccc(NC(=O)CC2Cn3ncnc3NC2=O)cc1C (configuration not stated) | 101.1
Cc1nc(CN(C)C2CCN(CC3CCCCC3)C2)no1 (configuration not stated) | 12.52
CC(C)CC(=O)N1CCCC1c1nccnc1Nc1ncccn1 (configuration not stated) | 105.7
Cc1ccc(CN2CCOC3(CCN(C(=O)C4CC=CC4)CC3)C2)cc1.O=C(O)C(F)(F)F | 15.78
CCn1c(CN(C)C)nnc1C1CCN(Cc2ccccn2)CC1 | 2.831
Fc1cccc(-c2c[nH]c([C@@H]3COCCN3C3CCOCC3)n2)c1 | 5.513
O=C1CC(c2ccc(C(=O)O)cc2)c2ncn(-c3ccc(F)cc3)c2N1 (configuration not stated) | -3.148
O=C1CC(NCc2ccc(Cl)s2)CN1Cc1cccc(F)c1 (configuration not stated) | 20.87
O=C(c1cnccn1)N1CCC2(CCN(Cc3ccsc3)CC2)CC1 | 105.9
CC(=O)N1CCOCC2(CCN(Cc3ccc(C)s3)CC2)C1.O=C(O)C(F)(F)F | -6.944
CCc1ccc(CN(C/C=C/c2ccccc2)CCOC)nc1 | -1.399
CN1CC(=O)N(C2CCCNC2)Cc2c(NC3CCC3)ncnc21 (configuration not stated) | 103.9
Cc1nnc([C@@]23CCO[C@@H]2CCN(S(C)(=O)=O)C3)o1 | -9.969
Cc1ccccc1C1(CNC(=O)c2ccc(S(C)(=O)=O)cc2)CC1 | 72.54
O=C(Nc1cccc(N2CCN(CC3CC3)CC2)c1)N1CCCC1 | 0.3876
CCOc1ccc(C#N)cc1NCC(=O)Nc1cc(C)no1 | 4.952
O=C(O)C(F)(F)F.O=C(c1cscn1)N1CCO[C@H]2[C@@H](Oc3ccccn3)CC[C@@H]21 | -13.1
CNC(=O)c1ccc(C2CN(C(=O)c3cncs3)CCO2)nc1 (configuration not stated) | -5.383
CC(C)N1CCC2(CC1)CC(NS(C)(=O)=O)c1ccccc1O2.O=C(O)C(F)(F)F (configuration not stated) | 107.1
CSCCC(=O)NS(=O)(=O)c1ccc2c(c1)OCCO2 | 2.619
COc1ccccc1OCC(=O)N1C[C@@H]2CN(C)CCO[C@@H]2C1.O=C(O)C(F)(F)F | -10.13
Cc1ncsc1C(=O)NC1CCN(CCC(N)=O)CC1 | -6.823

Structure (SMILES) | Percent Effect [%]
CCc1ncc2c(n1)CN(CC(=O)Nc1ccncc1)CC2 | 110.2
O=C(Nc1ccc(Cl)cn1)C1CCCN(CCc2ccccn2)C1 (configuration not stated) | 0.2896
CCOC(=O)N1CCN(CC(=O)Nc2ccc(F)cc2Cl)CC1 | -11.41
Cc1ncsc1C(=O)N1CCCC(n2cncn2)C1 (configuration not stated) | 88.89
COc1ccc(CNC(=O)c2cc3c(nc2O)CCC(C)C3)cc1 (configuration not stated) | -13.47
O=S(=O)(NCC1CCN(c2cnccn2)CC1)C1CC1 | 99.54
COCCOc1ccc(NC(=O)N(CC2CCOC2)C2CC2)cn1 (configuration not stated) | -6.429
Cc1nc(C2CCCN2C(=O)CN(C)Cc2ccccc2)no1 (configuration not stated) | 10.99
CCc1nnc(CN2CCC(N3CCN(CC)C3=O)CC2)o1 | 119.1
Cc1cnn(CCCNC(=O)NC2CCN(CC(F)(F)F)C2=O)c1 (configuration not stated) | -8.389
COCC(C)NS(=O)(=O)c1ccc(Br)cn1 (configuration not stated) | -13.48
O=C(NC[C@]12COC[C@H]1CN(Cc1nccs1)C2)c1ccccc1.O=C(O)C(F)(F)F | 17.76
Cn1nc2c(c1NC(=O)c1cccs1)CCC2 | 116
O=S(=O)(C1CC1)N1CCC2(CN(c3ncccn3)C2)C1 | -12.56
CC(c1nc(C2CC2)no1)N1CCN(CCOCC(F)(F)F)CC1 (configuration not stated) | 15.62
CC1CN(C)CCN1C(=O)c1cccn1Cc1cccs1 (configuration not stated) | -1.596
CC(=O)Nc1cnc(Oc2ccccc2F)nc1 | -1.763
CS(=O)(=O)N1CCc2c(nnn2CC2CC2)C1COCC1CC1 (configuration not stated) | 9.145
CCc1nccn1C1CCCN(C(=O)c2ccc(OC)c(OC)c2)C1 (configuration not stated) | 97.86
CC(C)CCCC(C)NC(=O)c1ccc(OCC(N)=O)cc1 (configuration not stated) | -8.979
Cc1cnc2n(c1=O)CC(C(=O)NC1CC1)CS2 (configuration not stated) | -10.47
O=C(COCc1ccccc1)N1CCCC(n2cncn2)C1 (configuration not stated) | 1.365
CCc1csc(CNCC(=O)Nc2ccc(Cl)c(C)c2)n1 | 20.64
COc1ccc(CNC(c2cccc(F)c2)c2cnn(C)c2)cc1 (configuration not stated) | 4.131
COCC1CC2(CCN(C(=O)C3CCSCC3)CC2)CO1 (configuration not stated) | -14.44
Fc1cccnc1Oc1cc(F)c(CN2CCCC2)c(Cl)c1 | 96.1

Structure (SMILES) | Percent Effect [%]
CC(C1CCN(Cc2ccc(N(C)C)nc2)CC1)N(C)C (configuration not stated) | 14.62
Cc1csc2c(C3CCN(CCCOc4ccccc4)CC3)nc(C)n12 | 96.85
CC(c1nc(C2CC2)no1)N(C)Cc1ccc(Cl)cc1 (configuration not stated) | -4.386
CC(NC(=O)CCOc1ccccc1Cl)c1nnc2n1CCC2 (configuration not stated) | 1.83
COc1ccc(OC)c(C(O)CN2CCN(c3cccc(C)c3)CC2)c1 (configuration not stated) | 116.6
COCc1nc(N(C)C)ncc1C(=O)Nc1ccn(C)n1 | 4.031
COc1cccc(CN2CC(O)CN(C(=O)C3CC3)CC2=O)c1OC (configuration not stated) | 103.4
Cc1ccc(-c2ncc(C(=O)N3CCN4CCCCC4C3)c(O)n2)cc1 (configuration not stated) | 8.265
N#Cc1ccnc(N2CCN(CC(O)c3ccccc3Cl)CC2)c1 (configuration not stated) | -8.703
Cc1cccc(C(=O)NCC2CCS(=O)(=O)C2)n1 (configuration not stated) | 20.7
O=C1[C@H]2CN(c3cnccn3)C[C@H]2CN1CC1CC1 | -18.33
CCc1n[nH]c(C2CN(C(=O)c3cnn(CC)c3)CCO2)n1 (configuration not stated) | 143.5
Cc1cncc(C2CCCN2CC(N)=O)n1 (configuration not stated) | 143.4
O=C(NCCNC(=O)C1CCCCC1)NCCn1cccc1 | 0.3641
CC(C(=O)NCc1cccs1)N1CCN(Cc2nccn2C)CC1 (configuration not stated) | 4.204
Cc1nc(N)nc(C)c1Cc1nc(C2CC2)n[nH]1 | -31.49
CN1CCN(Cc2cn3c(n2)CN(C(=O)c2ccccn2)CC3)CC1.O=C(O)C(F)(F)F.O=C(O)C(F)(F)F.O=C(O)C(F)(F)F | 6.364
Cc1ccc(N2C[C@@H]3CN(C(=O)NC4CCCC4)C[C@]3(C(=O)O)C2)nn1 | -11.61
NCC1Cc2cccc(-c3ccc(O)c(F)c3)c2O1 (configuration not stated) | 16.35
O=C1[C@H]2CC[C@H](CN(C3CSCCSC3)C2)N1Cc1cscn1 | 1.539
O=C1NCC2(CCCN(C(=O)c3ccc4c(c3)CCO4)C2)O1 (configuration not stated) | 16.66
CCOC(C)C(=O)NCc1cccc(CN2CCCCCC2)c1 (configuration not stated) | 0.5451
CC(C)NC(=O)[C@H]1C[C@@H]2[C@@H](C1)OCCN2Cc1ccco1.O=C(O)C(F)(F)F | 1.513
Cc1[nH]/c(=N\C(=O)c2csc(NC3CC3)n2)sc1C | 5.659
CC(Nc1ccc(N2C(=O)CCCC2=O)cc1)c1ccc(C#N)cc1 (configuration not stated) | -5.853
CCS(=O)(=O)N1CCC2(CCCN(c3ncc(F)cn3)C2)C1 (configuration not stated) | -3.984

Structure (SMILES) | Percent Effect [%]
Cc1noc2ncc(C(=O)N3CCCC(n4cccn4)C3)cc12 (configuration not stated) | -8.644
CCn1cnnc1CNC(=O)c1cc(Cl)ccc1O | 6.278
Brc1cnc(NCCCOC2CCOCC2)nc1 | -7.222
O=C(c1ccc[nH]1)N1CCc2ccc(S(=O)(=O)N3CCOCC3)cc2C1 | 99.23
CN(C)CCO[C@H]1C[C@@H](O)C12CCN(c1ncccc1Cl)CC2 | -1.379
NC(=O)C1CCN(CCCNC(=O)Nc2nccs2)CC1 | 104.9
CCOC(=O)[C@]12CCCN(Cc3nccs3)C[C@H]1CN(C(C)=O)C2.O=C(O)C(F)(F)F | 10.79
Cc1ncsc1C(=O)N1CCn2nc(CN3CCSCC3)cc2C1 | -3.157
CCN1CCC(CNCc2c[nH]nc2C(C)(C)C)C1.Cl (configuration not stated) | 95.83
Cc1ncc(CN(C)CC(O)c2ccc(Br)cc2)s1 (configuration not stated) | 5.745
CC(=O)c1cccc(S(=O)(=O)NCC(C)(O)c2cccs2)c1 (configuration not stated) | 1.748
COCCN1C(=O)[C@H]2CC[C@@H]1CN(c1ncccn1)C2 | -42.86
CCc1nc2c(c(NCc3nc(-c4cccnc4)no3)n1)CCNCC2 | -4.803
CC1CCN(CCCNS(=O)(=O)c2cccc(F)c2)CC1.Cl | 5.28
O=C(NCc1cc(=O)n2c(n1)CN(CC1CC1)CCC2)c1ccsc1.O=C(O)C(F)(F)F | 88.56
COc1c(C2CCCN2C(=O)c2ccoc2C)c(C)nn1C (configuration not stated) | -17.99
Cc1cccc(O[C@H]2COCCN(Cc3sc(C)nc3C)C2)n1 | 12.2
CN(CCc1ncnn1C1Cc2ccccc2C1)C1CCS(=O)(=O)C1 (configuration not stated) | 86.57
CN(C)c1ncc(CNS(=O)(=O)c2cccc3ccccc23)n1C | 5.382
CN(Cc1cn2c(n1)CN(Cc1ccsc1)CC2)Cc1ccco1.O=C(O)C(F)(F)F.O=C(O)C(F)(F)F | -7.727
O=C(CCc1ccncc1)N1CCc2c(ncnc2N2CCOCC2)C1 | -13.92
O=C(c1ccccn1)N1C[C@@H]2CC[C@H](C1)N(C(=O)Cc1cccs1)C2 | -18.37
COCCN(C/C=C/c1ccccc1)Cc1ccccn1 | -3.939
Cc1ccccc1NC(=O)c1cncc(C2CCNCC2)n1.Cl | 126.6
